Measurements published in PubChem BioAssay AID1159580 (chemical genetic matrix, 2015).
The campaign covered roughly 5,500 compounds. About 2,000 (36%) were called active. Another 18% or so got no clear call; they are omitted. Some of the results follow. Values without a mark were called inactive. No stated cut-off is given here; in the data, active means normalized growth mostly below about 0.91 (no sharp cut-off); inconclusive means no clear call, values can overlap the other calls; inactive means mostly above about 0.92.

Experiment: chemical genetic growth profiling, strain panel (AID 1159580);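 further: tested at 20 µM; growth read once vehicle control cultures reached saturation at 30 °C; 1 = growth at the plate median or of vehicle wells; lower values mean less growth of the strain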
Conditions: growth OD
[1] = S. cerevisiae deletion strains, locus YDL101C, strain DUN1, active compounds read low
[2] = S. cerevisiae deletion strains, locus YHR030C, strain SLT2, active compounds read low

For `Cc1c(-c2csc(-c3ccc(Cl)cc3)n2)sc2ccc(Cl)cc12`, the normalized growth (S. cerevisiae deletion strains, locus YAL013W, strain DEP1, active compounds read low) was 1.03, the normalized growth (S. cerevisiae deletion strains, locus YBR229C, strain ROT2, active compounds read low) was 1.03 and the normalized growth [1] was 1.05. The normalized growth (S. cerevisiae deletion strains, locus YDR150W, strain NUM1, active compounds read low) was 1.01, the normalized growth (S. cerevisiae deletion strains, locus YEL061C, strain CIN8, active compounds read low) was 0.996 and the normalized growth (S. cerevisiae deletion strains, locus YGR078C, strain PAC10, active compounds read low) was 1.04. For the same molecule, the normalized growth (S. cerevisiae deletion strains, locus YGR229C, strain SMI1, active compounds read low) was 1.03, the normalized growth [2] was 1.07 and the normalized growth (S. cerevisiae deletion strains, locus YHR087W, strain rtc3, active compounds read low) was 1.03. The normalized growth (S. cerevisiae deletion strains, locus YJR043C, strain POL32, active compounds read low) was 1.04, the normalized growth (S. cerevisiae deletion strains, locus YJR075W, strain HOC1, active compounds read low) was 1.02 and the normalized growth (S. cerevisiae deletion strains, locus YLR039C, strain RIC1, active compounds read low) was 1.07. The normalized growth (S. cerevisiae deletion strains, locus YLR058C, strain SHM2 (second series), active compounds read low) was 1.05, the normalized growth (S. cerevisiae deletion strains, locus YLR085C, strain ARP6, active compounds read low) was 1.05 and the normalized growth (S. cerevisiae deletion strains, locus YLR262C, strain YPT6, active compounds read low) was 1.09. The normalized growth (S. cerevisiae deletion strains, locus YML094W, strain GIM5, active compounds read low) was 1.04, the normalized growth (S. cerevisiae deletion strains, locus YMR219W, strain ESC1, active compounds read low) was 1.04 and the normalized growth (S. cerevisiae deletion strains, locus YMR263W, strain SAP30, active compounds read low) was 1.02. For the same molecule, the normalized growth (S. cerevisiae deletion strains, locus YMR307W, strain GAS1, active compounds read low) was 1.07, the normalized growth (S. cerevisiae deletion strains, locus YNL153C, strain GIM3, active compounds read low) was 1.02 and the normalized growth (S. cerevisiae deletion strains, locus YNL298W, strain CLA4 (second series), active compounds read low) was 1.09. It also gave a normalized growth (S. cerevisiae deletion strains, locus YNL322C, strain KRE1, active compounds read low) of 1.04, a normalized growth (S. cerevisiae deletion strains, locus YNR030W, strain Alg12, active compounds read low) of 1.04 and a normalized growth (S. cerevisiae deletion strains, locus YOL006C, strain TOP1, active compounds read low) of 1.1. It also gave a normalized growth (S. cerevisiae deletion strains, locus YPL055C, strain LGE1, active compounds read low) of 0.999, a normalized growth (S. cerevisiae deletion strains, locus YPL241C, strain CIN2, active compounds read low) of 1.03 and a normalized growth (S. cerevisiae deletion strains, locus YPR135W, strain CTF4, active compounds read low) of 1.07. For the same molecule, the normalized growth (S. cerevisiae strains, strain wild type, active compounds read low) was 1.04.

In the case of `Cn1ncc(-c2nc(-c3ccc(Cl)cc3)cs2)c1N`, the normalized growth (S. cerevisiae deletion strains, locus YAR019C, strain CDC15, active compounds read low) is reported as 0.933, the normalized growth (S. cerevisiae deletion strains, locus YBL105C, strain PKC1, active compounds read low) is reported as 0.931 and the normalized growth (S. cerevisiae deletion strains, locus YBR135W, strain CKS1, active compounds read low) is reported as 0.935. The normalized growth (S. cerevisiae deletion strains, locus YBR136W, strain MEC1, active compounds read low) was 0.933, the normalized growth (S. cerevisiae deletion strains, locus YBR160W, strain CDC28, active compounds read low) was 0.939 and the normalized growth (S. cerevisiae deletion strains, locus YDL017W, strain CDC7, active compounds read low) was 0.935. It also gave a normalized growth (S. cerevisiae deletion strains, locus YDL028C, strain MPS1, active compounds read low) of 0.94, a normalized growth [1] of 0.961 and a normalized growth (S. cerevisiae deletion strains, locus YDL108W, strain KIN28, active compounds read low) of 0.936. For the same molecule, the normalized growth (S. cerevisiae deletion strains, locus YDL132W, strain cdc53, active compounds read low) was 0.931, the normalized growth (S. cerevisiae deletion strains, locus YDL214C, strain PRR2, active compounds read low) was 0.904 and the normalized growth (S. cerevisiae deletion strains, locus YDR052C, strain DBF4, active compounds read low) was 0.935. For the same molecule, the normalized growth (S. cerevisiae deletion strains, locus YDR054C, strain cdc34, active compounds read low) was 0.91, the normalized growth (S. cerevisiae deletion strains, locus YDR226W, strain ADK1, active compounds read low) was 0.925 and the normalized growth (S. cerevisiae deletion strains, locus YDR477W, strain SNF1, active compounds read low) was 0.785. For the same molecule, the normalized growth (S. cerevisiae deletion strains, locus YER123W, strain YCK3, active compounds read low) was 0.921, the normalized growth (S. cerevisiae deletion strains, locus YER133W, strain GLC7, active compounds read low) was 0.75 and the normalized growth (S. cerevisiae deletion strains, locus YFL009W, strain cdc4, active compounds read low) was 0.935. For the same molecule, the normalized growth (S. cerevisiae deletion strains, locus YFL029C, strain CAK1, active compounds read low) was 0.942, the normalized growth (S. cerevisiae deletion strains, locus YFR003C, strain YPI1, active compounds read low) was 0.943 and the normalized growth (S. cerevisiae deletion strains, locus YFR019W, strain FAB1, active compounds read low) was 0.95. The normalized growth (S. cerevisiae deletion strains, locus YFR028C, strain CDC14, active compounds read low) was 0.922, the normalized growth (S. cerevisiae deletion strains, locus YGR040W, strain KSS1, active compounds read low) was 0.785 and the normalized growth (S. cerevisiae deletion strains, locus YGR052W, strain FMP48, active compounds read low) was 0.854. For the same molecule, the normalized growth (S. cerevisiae deletion strains, locus YGR092W, strain DBF2, active compounds read low) was 0.781, the normalized growth [2] was 0.687 (active) and the normalized growth (S. cerevisiae deletion strains, locus YHR079C, strain IRE1, active compounds read low) was 0.822. It also gave a normalized growth (S. cerevisiae deletion strains, locus YHR082C, strain KSP1, active compounds read low) of 0.897, a normalized growth (S. cerevisiae deletion strains, locus YHR205W, strain SCH9, active compounds read low) of 0.798 and a normalized growth (S. cerevisiae deletion strains, locus YIL147C, strain SLN1, active compounds read low) of 0.936. It also gave a normalized growth (S. cerevisiae deletion strains, locus YJL095W, strain BCK1, active compounds read low) of 0.729, a normalized growth (S. cerevisiae deletion strains, locus YJL128C, strain PBS2, active compounds read low) of 0.987 and a normalized growth (S. cerevisiae deletion strains, locus YJL157C, strain FAR1, active compounds read low) of 0.879. For the same molecule, the normalized growth (S. cerevisiae deletion strains, locus YJR016C, strain ILV3, active compounds read low) was 0.934, the normalized growth (S. cerevisiae deletion strains, locus YJR066W, strain TOR1 (second series), active compounds read low) was 0.8 and the normalized growth (S. cerevisiae deletion strains, locus YJR066W, strain TOR1, active compounds read low) was 0.78. For the same molecule, the normalized growth (S. cerevisiae deletion strains, locus YKL048C, strain ELM1, active compounds read low) was 0.95, the normalized growth (S. cerevisiae deletion strains, locus YKL067W, strain YNK1, active compounds read low) was 0.932 and the normalized growth (S. cerevisiae deletion strains, locus YKL101W, strain HSL1, active compounds read low) was 0.947. For the same molecule, the normalized growth (S. cerevisiae deletion strains, locus YKL193C, strain SDS22, active compounds read low) was 0.924, the normalized growth (S. cerevisiae deletion strains, locus YKL203C, strain TOR2, active compounds read low) was 0.817 and the normalized growth (S. cerevisiae deletion strains, locus YLR113W, strain HOG1, active compounds read low) was 0.906. The normalized growth (S. cerevisiae deletion strains, locus YLR133W, strain CKI1, active compounds read low) was 0.886, the normalized growth (S. cerevisiae deletion strains, locus YLR403W, strain SFP1, active compounds read low) was 0.651 (active) and the normalized growth (S. cerevisiae deletion strains, locus YML070W, strain DAK1, active compounds read low) was 0.91. For the same molecule, the normalized growth (S. cerevisiae deletion strains, locus YMR001C, strain CDC5, active compounds read low) was 0.914, the normalized growth (S. cerevisiae deletion strains, locus YMR205C, strain PFK2 (second series), active compounds read low) was 0.917 and the normalized growth (S. cerevisiae deletion strains, locus YMR277W, strain FCP1, active compounds read low) was 0.914. The normalized growth (S. cerevisiae deletion strains, locus YNL006W, strain LST8, active compounds read low) was 0.95, the normalized growth (S. cerevisiae deletion strains, locus YNL020C, strain ARK1, active compounds read low) was 0.897 and the normalized growth (S. cerevisiae deletion strains, locus YNL161W, strain CBK1, active compounds read low) was 0.93. It also gave a normalized growth (S. cerevisiae deletion strains, locus YNL183C, strain NPR1, active compounds read low) of 0.892, a normalized growth (S. cerevisiae deletion strains, locus YNL207W, strain RIO2, active compounds read low) of 0.916 and a normalized growth (S. cerevisiae deletion strains, locus YNL222W, strain SSU72, active compounds read low) of 0.934. It also gave a normalized growth (S. cerevisiae deletion strains, locus YNL307C, strain MCK1 (second series), active compounds read low) of 0.899, a normalized growth (S. cerevisiae deletion strains, locus YOL078W, strain AVO1, active compounds read low) of 0.934 and a normalized growth (S. cerevisiae deletion strains, locus YOL136C, strain PFK27, active compounds read low) of 0.939. For the same molecule, the normalized growth (S. cerevisiae deletion strains, locus YOR061W, strain CKA2, active compounds read low) was 0.874, the normalized growth (S. cerevisiae deletion strains, locus YOR119C, strain RIO1, active compounds read low) was 0.803 and the normalized growth (S. cerevisiae deletion strains, locus YOR231W, strain MKK1, active compounds read low) was 0.96. It also gave a normalized growth (S. cerevisiae deletion strains, locus YOR329C, strain SCD5, active compounds read low) of 0.944, a normalized growth (S. cerevisiae deletion strains, locus YPL031C, strain PHO85, active compounds read low) of 0.74 and a normalized growth (S. cerevisiae deletion strains, locus YPL153C, strain RAD53, active compounds read low) of 0.776. The normalized growth (S. cerevisiae deletion strains, locus YPL204W, strain HRR25, active compounds read low) was 0.774, the normalized growth (S. cerevisiae deletion strains, locus YPL209C, strain IPL1, active compounds read low) was 0.938 and the normalized growth (S. cerevisiae deletion strains, locus YPL256C, strain CLN2, active compounds read low) was 0.859 (active). It also gave a normalized growth (S. cerevisiae deletion strains, locus YPR025C, strain CCL1, active compounds read low) of 0.944, a normalized growth (S. cerevisiae deletion strains, locus YPR106W, strain ISR1, active compounds read low) of 0.955 and a normalized growth (S. cerevisiae deletion strains, locus YPR111W, strain DBF20, active compounds read low) of 0.959. It also gave a normalized growth (S. cerevisiae deletion strains, strain NNK1, active compounds read low) of 0.966 and a normalized growth (S. cerevisiae deletion strains, strain TSCII, active compounds read low) of 0.933.
